Rows were chosen to be rich in hits. Some 5.9% of all compounds tested hit in one or more screens of this group.
GLP1R cytotox – cytotoxic in the GLP-1 receptor inverse agonist counter-screen; HEK293 cAMP-luciferase reporter cells, luminescence, 24 h; 410,000 compounds, 0.13% hits; Potency, µM (titrated, usually from 38.3 µM), most hits filed as inhibitors;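 note: loss of luciferase light is scored as toxicity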
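Compound-treated cells are incubated 24 hr at 37 deg C under 5% CO2 after a 12 hour attachment period, then luciferase detection reagent is added and luminescence is measured following 12 min at room temperature; lowered signal indicates toxicity.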
RORg inh – blocks mouse ROR gamma transcriptional activity; P51450; Drosophila S2 Gal4-RORgamma UAS-luciferase reporter, 20 h; Potency, µM (top dose mostly 53.6 µM), most hits filed as inhibitors; 310,000 compounds, 5.4% hits; note: nearly all actives have a fitted effect of over 60% in size
Target sequence (P51450 whole entry, looked up, the tested form may be a part): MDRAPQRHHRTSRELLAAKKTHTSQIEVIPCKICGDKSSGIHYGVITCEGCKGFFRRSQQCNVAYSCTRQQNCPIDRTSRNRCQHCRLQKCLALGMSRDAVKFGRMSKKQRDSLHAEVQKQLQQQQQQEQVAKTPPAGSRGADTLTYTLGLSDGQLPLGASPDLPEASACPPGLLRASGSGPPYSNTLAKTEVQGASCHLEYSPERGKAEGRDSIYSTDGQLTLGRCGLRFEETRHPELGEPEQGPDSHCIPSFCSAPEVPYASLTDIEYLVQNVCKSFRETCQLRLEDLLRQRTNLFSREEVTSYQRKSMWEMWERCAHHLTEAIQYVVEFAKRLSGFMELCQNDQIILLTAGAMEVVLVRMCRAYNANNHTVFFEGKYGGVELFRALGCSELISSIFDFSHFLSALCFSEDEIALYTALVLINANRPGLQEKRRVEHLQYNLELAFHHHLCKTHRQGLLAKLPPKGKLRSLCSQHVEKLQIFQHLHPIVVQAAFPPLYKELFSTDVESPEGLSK
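Using a luciferase readout, inhibitors were identified by reduced reporter activity in Drosophila cells coexpressing a copper-inducible Gal4–ROR gamma fusion and UAS-driven Photinus luciferase, incubated 20 hr after 700 uM copper sulfate.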
GLP-1R agonist – agonists of human GLP-1 receptor; AID 624172; P43220; 380,000 compounds, 0.007% hits; Potency, µM (series often up to 45.6 µM), usual class: activators; HEK293 GLP-1R CRE-luciferase, luminescence, 4-6 h; cells express a hypersensitive GLP-1R form
GLP1R inv ag – acts as inverse agonist at human GLP-1 receptor; HEK293 GLP-1R CRE-luciferase, luminescence, 24 h; GLP-1R form is constitutively active; Potency, µM (top dose mostly 38.3 µM), hits mostly inhibitors; 410,000 compounds, 1.6% hits; AID 624417; note: nearly all actives have a fitted effect of over 55% in size
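Constitutively active GLP-1R drives a cAMP-responsive luciferase in stably transfected HEK293 cells; test compounds are added after overnight (12 h) attachment and left 24 hr, and signal loss in luminescence marks inhibition.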
Gal4-VP16 FLuc – Gal4-VP16 reporter inhibition counter-screen | Potency, µM (titrated, usually from 53.6 µM), hits mostly inhibitors | AID 2546 | 310,000 compounds, 3.5% hits | Drosophila S2 Gal4-VP16 UAS-luciferase, luminescence, 20 h;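 note: Gal4-VP16 expression switched on by copper sulfate through the metallothionein promoter; nearly all actives have a fitted effect of over 50% in size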
Numbers stand for hits; ! = not confirmed by another sample; [ ] = dose if it differs, or a comment. Calls come from the whole dose curve; as a rule, active = well fitted curve in the direction sought with a large enough effect; inconclusive = small, poorly fitted or top-dose-only effect, or another doubt; inactive = no such curve, though single readings can be large; an effect the other way counts as inactive or inconclusive.

O=[N+]([O-])c1ccc(Cl)c(/C=N/NC(=S)Nc2ccccc2)c1 was read as GLP1R cytotox inactive, RORg inh 0.355µM, GLP-1R agonist inactive, GLP1R inv ag inactive and Gal4-VP16 FLuc 2.24µM.
N#Cc1nc(Nc2ccccc2)nc(NC2CCCC2)n1 was read as Gal4-VP16 FLuc inactive.
Screening C/C(CCN1CCc2nc(-c3ccccc3)c(-c3ccccc3)cc2C1)=N\O[C@@H](C)CN1CCCc2nc(C)c(C)cc21 returned RORg inh inactive[10 µM] and Gal4-VP16 FLuc inactive[10 µM].
For Nc1nnc(SC2CC(=O)N(c3ccccc3)C2=O)s1 (stereo not drawn) the results were GLP1R cytotox inactive, RORg inh 5.01µM, GLP-1R agonist inactive, GLP1R inv ag inactive and Gal4-VP16 FLuc 10µM.
For CCCN(CCC)CCCNC(=O)c1cc2c(=O)oc3ccc(C)cc3c2s1 the results were GLP1R cytotox inactive, GLP-1R agonist inactive and GLP1R inv ag inactive.
Screening COc1cc(/C=N/NC(=O)c2ccccn2)ccc1OC(=O)c1ccccc1Br returned GLP1R cytotox 11µM, RORg inh inconclusive, GLP-1R agonist inactive, GLP1R inv ag inconclusive and Gal4-VP16 FLuc inconclusive.
For CC(=O)Oc1ccc(N2C(=O)C3C4C=CC(CO)(O4)C3C2=O)cc1 (stereo not drawn) the results were GLP1R cytotox inactive, RORg inh 5µM, GLP-1R agonist inactive, GLP1R inv ag inactive and Gal4-VP16 FLuc inconclusive.
For O=C(/C=C/c1ccc(Cl)cc1)NC(=S)Nc1ccc(N2CCOCC2)c(Cl)c1 the results were GLP1R cytotox inactive, RORg inh inconclusive, GLP-1R agonist inactive, GLP1R inv ag inactive and Gal4-VP16 FLuc 5.62µM.
`CC(C)(C)N=Cc1c(O)ccc2oc3c(c12)CCCC3` gave GLP1R cytotox inactive, RORg inh inactive, GLP-1R agonist inactive, GLP1R inv ag inactive and Gal4-VP16 FLuc inactive.
For COc1ccc(C(=O)Nc2ccc3c(c2)CCCN3S(=O)(=O)c2ccc(C)cc2)c(OC)c1 the results were GLP1R cytotox inactive and GLP1R inv ag inactive.
Screening Cc1ccccc1NC(=S)NCc1ccc2[nH]c3c(c2c1)CCCC3 returned GLP1R cytotox inactive, RORg inh 1.6µM, GLP-1R agonist inactive, GLP1R inv ag inconclusive and Gal4-VP16 FLuc 3.5µM.
Screening CCc1ccccc1Nc1ncnc2c1cnn2-c1ccc(C)cc1C returned GLP1R cytotox inactive and GLP1R inv ag 13µM.
For Cc1cccc(C2=NN(c3ccc(Br)cc3)[C@@H](C(=O)N3CCOC3=O)[C@@H]2c2ccc(Cl)cc2)c1 the results were GLP1R cytotox inactive, RORg inh inactive, GLP-1R agonist inactive, GLP1R inv ag inconclusive and Gal4-VP16 FLuc inactive.
For CON(C)C(=O)c1nnc2c3ccccc3n(S(=O)(=O)c3ccc(C)cc3)c2n1 the results were RORg inh inactive[10 µM] and Gal4-VP16 FLuc inactive[10 µM].
For COC(=O)c1ccccc1NC(=O)Cn1nc(C(F)(F)F)c2c1CCCC2 the results were GLP1R cytotox inactive and GLP1R inv ag 11µM.
Screening Cc1cc(C)cc(NC(=O)C(=S)NCc2ccccc2)c1 returned GLP1R cytotox inactive, RORg inh inactive, GLP-1R agonist inactive, GLP1R inv ag 11µM and Gal4-VP16 FLuc inactive.
O=C(N/N=C1\CCSc2ccc(F)cc21)c1cccnc1 was read as GLP1R cytotox inactive, RORg inh inactive, GLP-1R agonist inactive, GLP1R inv ag inactive and Gal4-VP16 FLuc inactive.
Screening Cc1ccc(/C=N/n2c(-c3ccco3)n[nH]c2=S)s1 returned GLP1R cytotox inactive, RORg inh 8.91µM, GLP-1R agonist inactive, GLP1R inv ag inactive and Gal4-VP16 FLuc inconclusive.
Cc1cc(C)nc(SC2CC(=O)N(c3ccc(Cl)cc3)C2=O)n1 (stereo not drawn) was read as GLP1R cytotox inactive, RORg inh 14.1µM, GLP-1R agonist inactive, GLP1R inv ag inactive and Gal4-VP16 FLuc inactive.
Cn1c(=O)c([N+](=O)[O-])c(NCCCn2ccnc2)c2ccccc21 was read as GLP1R cytotox inactive, RORg inh inactive, GLP-1R agonist inactive, GLP1R inv ag inactive and Gal4-VP16 FLuc inactive.
NC(=S)NCc1cccnc1 was read as GLP1R cytotox inactive, RORg inh inactive, GLP-1R agonist inactive, GLP1R inv ag inactive and Gal4-VP16 FLuc inactive.
Cc1ccc2cccc(N=Cc3c(C)[nH]n(-c4ccccc4)c3=O)c2n1 was read as GLP1R cytotox inactive, RORg inh 1µM, GLP-1R agonist inactive, GLP1R inv ag 5.6µM and Gal4-VP16 FLuc 1µM.
For CCN(CC)CCNC(=O)Cn1nc(C)c2c(C)n(-c3ccccc3)nc2c1=O the results were GLP1R cytotox inactive and GLP1R inv ag inactive.
For CCc1nc2ccc(C(=O)NCCCN3CCN(c4ccc(F)cc4)CC3)cc2nc1CC the results were GLP1R cytotox inactive, RORg inh inactive, GLP-1R agonist inactive, GLP1R inv ag inactive and Gal4-VP16 FLuc inactive.
C=CC(=O)N1C/C(=C/c2ccc(Cl)cc2)C(=O)/C(=C\c2ccc(Cl)cc2)C1 was read as GLP1R cytotox 3.2µM, GLP-1R agonist inactive and GLP1R inv ag inconclusive.
Screening O=C(COc1ccc(/C=N/NC(=O)c2cc3ccccc3o2)cc1Br)Nc1ccccc1 returned GLP1R cytotox inconclusive, RORg inh 3.2µM, GLP-1R agonist inactive, GLP1R inv ag inconclusive and Gal4-VP16 FLuc 2.2µM.
`Cc1[nH]c2ccc(Br)cc2c(=S)c1C/C=C/Cl` gave GLP1R cytotox inconclusive, RORg inh 7.9µM, GLP-1R agonist inactive, GLP1R inv ag inconclusive and Gal4-VP16 FLuc inactive.
For Cc1[nH]n(-c2ccccc2)c(=O)c1/C=N/NC(=O)c1ccccc1F the results were GLP1R cytotox inconclusive, RORg inh 0.5µM, GLP-1R agonist inactive, GLP1R inv ag inactive and Gal4-VP16 FLuc 1µM.
For Cc1cccc(C)c1NC(=O)c1cn(-c2ccccc2)nc1-c1ccccc1 the results were GLP1R cytotox inactive, RORg inh inactive, GLP-1R agonist inactive, GLP1R inv ag inactive and Gal4-VP16 FLuc inactive.
`COc1ccccc1N1CCN(S(=O)(=O)CCNC(=O)C(c2ccccc2)c2ccccc2)CC1` gave GLP1R cytotox inactive and GLP1R inv ag inconclusive.
Screening O=C(NNC(=O)C1CC1c1ccccc1)c1cccc([N+](=O)[O-])c1 (stereo not drawn) returned GLP1R cytotox inactive, RORg inh inactive, GLP-1R agonist inactive, GLP1R inv ag inactive and Gal4-VP16 FLuc inactive.
Screening COc1ccc(C(=O)/C=C2/C(=O)Nc3ccccc32)cc1 returned GLP1R cytotox inconclusive, RORg inh 10µM, GLP-1R agonist inactive, GLP1R inv ag inconclusive and Gal4-VP16 FLuc inconclusive.
Screening Cc1ccccc1NC(=O)c1sc2nc(N3CCOCC3)c3c(c2c1N)CCCC3 returned GLP1R cytotox inactive, RORg inh inactive, GLP-1R agonist inconclusive, GLP1R inv ag inactive and Gal4-VP16 FLuc inactive.
S=C(NCc1cccnc1)Nc1cc(Cl)cc(Cl)c1 was read as GLP1R cytotox inactive, RORg inh inactive, GLP-1R agonist inactive, GLP1R inv ag 10µM and Gal4-VP16 FLuc inactive.
